# Data taken from PubChem BioAssay (NCATS).
# Values joined by “and” are separate entries in the source; they are usually repeats but may differ in a detail not shown here. Equal entries are not always repeated. Records with an inconclusive call do not appear. Where a call stands in place of a potency, no number is given. Active and inactive are the calls of the source. Unless noted, calls follow the shape of the full dose curve. Numbered stars: 1 amine (or outer) side, 2 acyl side, 3 side chain; on linkers, the order of the positions; unused ones are H or OH. Bridge positions count the residues as written; N and C are the ends. Square brackets hold non-standard residues; d marks the D form. Peptide text beside a SMILES is read from it. I, II: the chains in the order shown. Actinocin(9to1) = Cc1c2oc3c(C)ccc(C(=O)[*:1])c3nc-2c(C(=O)[*:2])c(N)c1=O; NMeV = CN[CH](C(=O)O)C(C)C; Sar = CNCC(=O)O
# Key:
# [1] = qHTS for Inhibitors of the Functional Ribonucleoprotein Complex (vRNP) of Lassa (LASV) Arenavirus: LASV Primary Screen - GLuc reporter signal (AID 1347082; calls by dose curve; tested in HEK293 reporter line; also: nearly all actives have a fitted effect of over 60% in size; also: potency is read from the fitted curve at half-maximal effect)
# [2] = qHTS for Inhibitors of the Functional Ribonucleoprotein Complex (vRNP) of Lassa (LASV) Arenavirus: Viability assay - alamar blue signal for LASV Primary Screen (AID 1347083; calls by dose curve; tested in HEK293 reporter line; also: nearly all actives have a fitted effect of over 80% in size; also: potency is read from the fitted curve at half-maximal effect)
# [3] = qHTS for Inhibitors of the Functional Ribonucleoprotein Complex (vRNP) of Lymphocytic Choriomeningitis Arenaviruses (LCMV): Viability assay - alamar blue signal for LCMV Primary Screen (AID 1347085; calls by dose curve; tested in HEK293 reporter line; also: nearly all actives have a fitted effect of over 80% in size; also: potency is read from the fitted curve at half-maximal effect)
# [4] = molecular target: Nucleoprotein (Lymphocytic choriomeningitis virus (strain Armstrong)) (UniProt P09992); test: qHTS for Inhibitors of the Functional Ribonucleoprotein Complex (vRNP) of Lymphocytic Choriomeningitis Arenaviruses (LCMV): LCMV Primary Screen - GLuc reporter signal (AID 1347086); also: nearly all actives have a fitted effect of over 70% in size; also: potency is read from the fitted curve at half-maximal effect
# Nucleoprotein (Lymphocytic choriomeningitis virus (strain Armstrong)), sequence (P09992 whole entry, looked up): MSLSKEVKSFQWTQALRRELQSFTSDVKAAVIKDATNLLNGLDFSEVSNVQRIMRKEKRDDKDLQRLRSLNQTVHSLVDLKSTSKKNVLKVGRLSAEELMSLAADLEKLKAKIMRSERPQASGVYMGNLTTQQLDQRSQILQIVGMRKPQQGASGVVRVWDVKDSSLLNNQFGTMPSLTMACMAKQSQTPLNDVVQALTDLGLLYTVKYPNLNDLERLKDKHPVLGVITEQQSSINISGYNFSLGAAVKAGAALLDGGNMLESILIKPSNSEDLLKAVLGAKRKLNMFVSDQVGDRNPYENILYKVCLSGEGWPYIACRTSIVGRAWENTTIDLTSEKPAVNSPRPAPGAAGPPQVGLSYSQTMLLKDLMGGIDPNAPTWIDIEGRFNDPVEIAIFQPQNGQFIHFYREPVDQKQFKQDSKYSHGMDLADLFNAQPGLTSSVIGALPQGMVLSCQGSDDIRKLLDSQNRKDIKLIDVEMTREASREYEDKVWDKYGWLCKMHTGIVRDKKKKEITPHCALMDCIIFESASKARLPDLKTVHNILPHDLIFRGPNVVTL
# [5] = Primary qHTS to identify inhibitors of SARS-CoV-2 cell entry (AID 1645846); conditions: activity change, negative = inhibition: at 57.1 µM (top of the series) unless noted; also: nearly all actives have a fitted effect of over 45% in size; also: potency is read from the fitted curve at half-maximal effect
# Procedure, shortened: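 HEK293-ACE2 (Expi293F, stable hACE2), 1500 cells/well, o/n 37C; cpd 23 nL pin, 1 h; MLV-PP w/ SARS-CoV-2-S (Wuhan-Hu-1, Δ19 C-term); 48 h 37C; Bright-Glo luminescence; normalized vs S-PP and bald PP.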
# [6] = molecular target: Nuclear receptor subfamily 1 group I member 3 (Homo sapiens) (UniProt Q14994); test: Primary qHTS for antagonist of constitutive androstane receptor (CAR) against the NCATS DSHEA and TCM libraries (AID 1794836; active = well fitted curve in the direction sought with a large enough effect; an effect the other way counts as inactive or inconclusive)
# Nuclear receptor subfamily 1 group I member 3 (Homo sapiens), sequence (Q14994 whole entry, looked up): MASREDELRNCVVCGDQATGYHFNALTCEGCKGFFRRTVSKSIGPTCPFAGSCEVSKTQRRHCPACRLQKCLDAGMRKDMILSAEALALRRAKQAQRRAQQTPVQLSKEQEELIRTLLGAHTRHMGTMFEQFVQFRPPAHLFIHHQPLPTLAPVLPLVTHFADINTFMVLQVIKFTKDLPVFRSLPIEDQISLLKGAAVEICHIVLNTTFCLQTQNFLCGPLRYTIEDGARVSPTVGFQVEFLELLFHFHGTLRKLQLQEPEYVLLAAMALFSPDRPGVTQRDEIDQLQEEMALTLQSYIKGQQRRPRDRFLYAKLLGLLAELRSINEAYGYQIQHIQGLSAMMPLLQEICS
# Procedure, shortened: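 HepG2 cells stably carrying hCAR and a CYP2B6 luciferase reporter (2,500 cells/well) attached for 5 h, then received compounds with 48 uM CITCO for 24 h at 37C. ONE-Glo luminescence read antagonism; CellTiter-Fluor (405/540 nm) gave viability.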
# [7] = KB-8-5-11 P-gp reporter qHTS against the NCATS DSHEA and TCM libraries (AID 1919977; active = well fitted curve in the direction sought with a large enough effect; an effect the other way counts as inactive or inconclusive)
# Procedure, shortened: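 CellTiter-Glo luminescence after ~72 h exposure at 37C gave viability of KB-8-5-11 cells, the P-gp-overexpressing subline. Substances were titrated; colchicine was omitted from assay medium.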
# [8] = molecular target: Cytochrome P450 3A4 (Homo sapiens) (UniProt P08684); test: qHTS Assay for Inhibitors and Substrates of Cytochrome P450 3A4 (AID 884; active = well fitted curve in the direction sought with a large enough effect; an effect the other way counts as inactive or inconclusive; also: potency is read from the fitted curve at half-maximal effect; nearly all actives have a fitted effect of over 50% in size)
# Cytochrome P450 3A4 (Homo sapiens), sequence (P08684 whole entry, looked up): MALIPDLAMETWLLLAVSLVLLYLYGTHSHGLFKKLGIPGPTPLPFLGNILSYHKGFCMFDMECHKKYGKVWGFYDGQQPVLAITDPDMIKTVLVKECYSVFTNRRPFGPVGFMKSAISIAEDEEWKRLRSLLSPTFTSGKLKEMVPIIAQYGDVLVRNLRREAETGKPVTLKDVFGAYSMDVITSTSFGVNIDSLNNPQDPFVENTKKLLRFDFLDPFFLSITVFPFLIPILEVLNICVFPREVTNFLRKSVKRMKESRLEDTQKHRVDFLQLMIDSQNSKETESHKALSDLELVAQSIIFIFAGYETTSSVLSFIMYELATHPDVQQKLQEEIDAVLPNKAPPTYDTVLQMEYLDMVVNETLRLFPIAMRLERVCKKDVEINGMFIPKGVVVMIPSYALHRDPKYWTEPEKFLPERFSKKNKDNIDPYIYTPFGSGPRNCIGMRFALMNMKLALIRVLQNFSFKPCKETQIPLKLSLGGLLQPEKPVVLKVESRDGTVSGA
# Procedure, shortened: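 Luminescent readout of luciferin produced by CYP3A4 (20 nM) dealkylation of Luciferin-PPXE, 25 uM (its KM). NADPH-driven reaction ran 60 min at RT after 10 min compound preincubation; data scaled to 57 uM ketoconazole as 100% inhibition.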
# [9] = molecular target: Cytochrome P450 3A4 (Homo sapiens) (UniProt P08684); test: qHTS Assay for Activators of Cytochrome P450 3A4 (AID 885; active = well fitted curve in the direction sought with a large enough effect; an effect the other way counts as inactive or inconclusive; also: nearly all actives have a fitted effect of over 65% in size)
# Procedure, shortened: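 Luminescent readout of luciferin formed from 25 uM Luciferin-PPXE (KM level) by 20 nM CYP3A4 in 200 mM KPO4, with 60 min NADPH-driven reaction at room temperature after 10 min compound exposure. Ketoconazole (57 uM) defined 100% inhibition.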
# [10] = molecular target: Alpha-galactosidase (Coffea arabica) (UniProt Q42656); test: Counterscreen for Glucocerebrosidase Inhibitors: qHTS Assay for Coffee Bean alpha-Galactosidase at pH 4.5 (AID 957; active = well fitted curve in the direction sought with a large enough effect; an effect the other way counts as inactive or inconclusive)
# Alpha-galactosidase (Coffea arabica), sequence (Q42656 whole entry, looked up): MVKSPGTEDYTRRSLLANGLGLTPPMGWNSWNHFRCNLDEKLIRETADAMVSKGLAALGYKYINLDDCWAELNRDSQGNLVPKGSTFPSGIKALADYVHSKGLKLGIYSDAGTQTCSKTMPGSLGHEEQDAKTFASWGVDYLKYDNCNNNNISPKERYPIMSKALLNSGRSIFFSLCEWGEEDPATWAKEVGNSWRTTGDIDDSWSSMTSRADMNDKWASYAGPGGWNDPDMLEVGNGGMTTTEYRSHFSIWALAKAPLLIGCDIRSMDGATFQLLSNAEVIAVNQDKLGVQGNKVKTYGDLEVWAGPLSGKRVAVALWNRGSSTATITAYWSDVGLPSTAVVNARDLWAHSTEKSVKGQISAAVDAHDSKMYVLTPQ
# Procedure, shortened: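 Quantitative HTS of compounds (0.7 nM to 77 uM) against coffee bean alpha-galactosidase at pH 4.5, measuring 4-methylumbelliferone fluorescence released from 80 uM substrate.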
# [11] = molecular target: Alpha-galactosidase (Coffea arabica) (UniProt Q42656); test: Counterscreen for Glucocerebrosidase Inhibitors: qHTS Assay for Coffee Bean alpha-Galactosidase at pH 5.9 (AID 998; active = well fitted curve in the direction sought with a large enough effect; an effect the other way counts as inactive or inconclusive)
# Procedure, shortened: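 In 50 mM citric acid pH 5.9 with 0.005% Tween-20, coffee bean enzyme hydrolyses 80 uM 4-MU alpha-D-galactopyranoside over 20 min at RT. Activity is normalized to controls; AC50 comes from Hill-modelled concentration-response data.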
# [12] = Validation screen for inhibitors of Lassa infection (AID 463096)
# [13] = molecular target: M-phase phosphoprotein 8 (Homo sapiens) (UniProt Q99549); test: qHTS Validation Assay for Inhibitors for MPP8 Chromodomain Interactions with Methylated Histone Tails (AID 488949; active = well fitted curve in the direction sought with a large enough effect; an effect the other way counts as inactive or inconclusive; also: potency is read from the fitted curve at half-maximal effect; nearly all actives have a fitted effect of over 55% in size)
# M-phase phosphoprotein 8 (Homo sapiens), sequence (Q99549 whole entry, looked up): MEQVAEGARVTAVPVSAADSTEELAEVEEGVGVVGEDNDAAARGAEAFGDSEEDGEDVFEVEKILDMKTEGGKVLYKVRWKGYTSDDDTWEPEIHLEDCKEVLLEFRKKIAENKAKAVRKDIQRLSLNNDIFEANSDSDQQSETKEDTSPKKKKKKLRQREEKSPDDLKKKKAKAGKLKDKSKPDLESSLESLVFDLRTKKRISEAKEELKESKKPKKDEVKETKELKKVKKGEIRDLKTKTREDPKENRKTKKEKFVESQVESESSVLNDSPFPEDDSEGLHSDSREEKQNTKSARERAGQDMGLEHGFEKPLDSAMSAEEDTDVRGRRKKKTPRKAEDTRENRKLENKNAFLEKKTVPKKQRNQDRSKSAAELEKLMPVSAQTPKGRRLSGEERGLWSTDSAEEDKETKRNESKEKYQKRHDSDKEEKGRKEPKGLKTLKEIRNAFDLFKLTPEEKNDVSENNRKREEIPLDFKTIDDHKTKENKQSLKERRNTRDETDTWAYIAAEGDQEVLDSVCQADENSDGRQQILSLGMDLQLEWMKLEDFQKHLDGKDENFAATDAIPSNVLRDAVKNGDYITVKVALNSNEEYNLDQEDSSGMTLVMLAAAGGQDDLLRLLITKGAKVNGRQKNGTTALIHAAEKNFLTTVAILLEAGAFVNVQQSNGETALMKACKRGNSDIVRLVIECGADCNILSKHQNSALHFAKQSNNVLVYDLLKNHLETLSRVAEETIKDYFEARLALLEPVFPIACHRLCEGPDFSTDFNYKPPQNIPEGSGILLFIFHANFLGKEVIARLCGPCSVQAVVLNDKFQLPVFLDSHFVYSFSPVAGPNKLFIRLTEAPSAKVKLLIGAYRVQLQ
# Procedure, shortened: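 AlphaScreen read-out: streptavidin donor and nickel chelate acceptor beads (final 10 ug/mL), 30 min in the dark at RT. Complex of 50 nM MPP8 and 50 nM b-H3(1-18)K9me3 peptide had been exposed to compounds for 30 min beforehand.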
# [14] = Inducers of the Endoplasmic Reticulum Stress Response (ERSR) in human glioma: Validation (AID 504836; active = well fitted curve in the direction sought with a large enough effect; an effect the other way counts as inactive or inconclusive)
# Procedure, shortened: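 Stably transfected U87-MG human glioma cells carrying a GRP78-based luminescent sensor were seeded at 1000 cells/well, pin-dosed with compounds and incubated 16 h. Luciferase reagent was then added, and end-point luminescence was read after 10 min at room temperature.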
smiles,measurement,setting,value
Cc1ccccc1C(=O)c1ccc(Nc2ccc(Br)cc2N)cc1Cl,Potency,[1],inactive
same,Potency,[2],inactive
same,Potency,[3],inactive
same,Potency,[4],inactive
CSc1cccc(Nc2ncc3cc(-c4c(Cl)cccc4Cl)c(=O)n(C)c3n2)c1,Potency,[1],inactive
same,Potency,[2],inactive
same,Potency,[3],inactive
same,Potency,[4],inactive
same,"activity change, negative = inhibition",[5],-95.8%
Cn1cnc2c(F)c(Nc3ccc(Br)cc3F)c(C(=O)NOCCO)cc21,Potency,[1],inactive
same,Potency,[2],inactive
same,Potency,[3],inactive
same,Potency,[4],inactive
same,"activity change, negative = inhibition",[5],-25.1%
COc1ccc(C(C)=O)c(O)c1,Potency,[1],inactive
same,Potency,[2],inactive
same,Potency,[3],inactive
same,Potency,[4],inactive
same,Potency,[6],inactive
same,outcome,[7],inactive
N#C/C(=C\c1ccc(O)c(O)c1)C(=O)NCCCNC(=O)/C(C#N)=C/c1ccc(O)c(O)c1,Potency,[8],2000 nM (active)
same,Potency,[9],inactive
same,outcome,[10],inactive
same,outcome,[11],inactive
same,Potency,[12],inactive
same,Potency,[13],316 nM (active) and 2.12 µM (active)
same,outcome,[14],inactive
same,Potency,[1],inactive
same,Potency,[2],inactive
same,Potency,[3],inactive
same,Potency,[4],inactive
CC[C@H](CC#N)OC(=O)N[C@@H](C)c1cccc(NC(=O)Nc2ccc(-c3cnco3)c(OC)c2)c1,Potency,[1],1530 nM (active)
same,Potency,[2],769 nM (active)
same,Potency,[3],968 nM (active)
same,Potency,[4],769 nM (active)
same,"activity change, negative = inhibition",[5],-97.5%
CC(=O)OC/C=C/c1ccccc1,Potency,[1],inactive
same,Potency,[2],inactive
same,Potency,[3],inactive
same,Potency,[4],inactive
same,Potency,[6],inactive
same,outcome,[7],inactive
O=C1NC(=O)/C(=C/c2ccc(-c3ccc(F)cc3O)o2)S1,outcome,[14],inactive
same,Potency,[1],inactive
same,Potency,[2],inactive
same,Potency,[3],inactive
same,Potency,[4],inactive
same,Potency,[5],inactive
CCn1nnc2c(N3CCOCC3)nc(-c3ccc(NC(=O)Nc4ccc(C(=O)N5CCN(C)CC5)cc4)cc3)nc21,Potency,[1],54.4 nM (active)
same,Potency,[2],24.3 nM (active)
same,Potency,[3],30.6 nM (active)
same,Potency,[4],38.5 nM (active)
same,"activity change, negative = inhibition",[5],-84.5%
CNC(=O)Nc1ccc(-c2nc(N3CC4CCC(C3)O4)c3cnn(C4CCC5(CC4)OCCO5)c3n2)cc1,Potency,[1],15.3 nM (active)
same,Potency,[2],4.9 nM (active)
same,Potency,[3],15.3 nM (active)
same,Potency,[4],27.3 nM (active)
same,"activity change, negative = inhibition",[5],-83.7%
O=[N+]([O-])c1ccc(Nc2ccccc2-c2ccccc2)c2nonc12,Potency,[1],inactive
same,Potency,[2],inactive
same,Potency,[3],inactive
same,Potency,[4],inactive
same,Potency,[5],7940 nM (active)
O=C(Nc1cccc(Nc2ncc(Br)c(NCCc3cnc[nH]3)n2)c1)N1CCCC1,Potency,[1],inactive
same,Potency,[2],21700 nM (active)
same,Potency,[3],27300 nM (active)
same,Potency,[4],inactive
same,"activity change, negative = inhibition",[5],-97.2%
"Cc1c2oc3c(C)ccc(C(=O)NC4C(=O)NC(C(C)C)C(=O)N5CCCC5C(=O)N(C)CC(=O)N(C)C(C(C)C)C(=O)OC4C)c3nc-2c(C(=O)NC2C(=O)NC(C(C)C)C(=O)N3CCCC3C(=O)N(C)CC(=O)N(C)C(C(C)C)C(=O)OC2C)c(N)c1=O (stereo not drawn) (I: TVP[Sar][NMeV] / II: TVP[Sar][NMeV]; ester I:1-I:C, II:1-II:C; linker I:N-II:N via Actinocin(9to1); configuration not given here)",Potency,[1],inactive
same,Potency,[2],inactive
same,Potency,[3],inactive
same,Potency,[4],inactive
same,"activity change, negative = inhibition",[5],-91.5% [at 27.1 µM]
Nc1ncnc2c1c(-c1cnc3[nH]ccc3c1)nn2C1CCCC1,Potency,[1],6850 nM (active)
same,Potency,[2],1720 nM (active)
same,Potency,[3],2170 nM (active)
same,Potency,[4],6110 nM (active)
same,Potency,[5],10000 nM (active)
COC[C@H](NC(=O)c1cnc(C)s1)C(=O)N[C@@H](COC)C(=O)N[C@@H](Cc1ccccc1)C(=O)[C@@]1(C)CO1,Potency,[1],273 nM (active)
same,Potency,[2],685 nM (active)
same,Potency,[3],685 nM (active)
same,Potency,[4],769 nM (active)
same,"activity change, negative = inhibition",[5],-97.7%
C[C@H](O)[C@@H]1C(=O)N2C(C(=O)O)=C(S[C@@H]3CN[C@H](CNS(N)(=O)=O)C3)[C@@H](C)[C@@H]12,Potency,[1],inactive
same,Potency,[2],inactive
same,Potency,[3],inactive
same,Potency,[4],inactive
same,Potency,[5],inactive
